In PubChem BioAssay (EPA / NIEHS):
Where “and” joins values, the source holds several entries; their conditions need not be identical. Equal entries are not always repeated. A structure can be active in one record and inactive in another. Calls of active or inactive are those of the source. How the source made its calls: active means hit-call score of the fitted dose curve at least 0.9, where 1 is the maximum; inactive means score below 0.9.

Each molecule was assayed against Aryl hydrocarbon receptor (Homo sapiens) (UniProt P35869) (assay: ATG_Ahr_CIS: Attagene CIS-FACTORIAL HepG2 Assay for human Aryl Hydrocarbon Receptor (Ahr) (AID 2282930)). Conditions: HepG2 AhR cis-factorial reporter transcription; actives raise or lower the signal.
Chain of Aryl hydrocarbon receptor (Homo sapiens) (P35869 whole entry, looked up): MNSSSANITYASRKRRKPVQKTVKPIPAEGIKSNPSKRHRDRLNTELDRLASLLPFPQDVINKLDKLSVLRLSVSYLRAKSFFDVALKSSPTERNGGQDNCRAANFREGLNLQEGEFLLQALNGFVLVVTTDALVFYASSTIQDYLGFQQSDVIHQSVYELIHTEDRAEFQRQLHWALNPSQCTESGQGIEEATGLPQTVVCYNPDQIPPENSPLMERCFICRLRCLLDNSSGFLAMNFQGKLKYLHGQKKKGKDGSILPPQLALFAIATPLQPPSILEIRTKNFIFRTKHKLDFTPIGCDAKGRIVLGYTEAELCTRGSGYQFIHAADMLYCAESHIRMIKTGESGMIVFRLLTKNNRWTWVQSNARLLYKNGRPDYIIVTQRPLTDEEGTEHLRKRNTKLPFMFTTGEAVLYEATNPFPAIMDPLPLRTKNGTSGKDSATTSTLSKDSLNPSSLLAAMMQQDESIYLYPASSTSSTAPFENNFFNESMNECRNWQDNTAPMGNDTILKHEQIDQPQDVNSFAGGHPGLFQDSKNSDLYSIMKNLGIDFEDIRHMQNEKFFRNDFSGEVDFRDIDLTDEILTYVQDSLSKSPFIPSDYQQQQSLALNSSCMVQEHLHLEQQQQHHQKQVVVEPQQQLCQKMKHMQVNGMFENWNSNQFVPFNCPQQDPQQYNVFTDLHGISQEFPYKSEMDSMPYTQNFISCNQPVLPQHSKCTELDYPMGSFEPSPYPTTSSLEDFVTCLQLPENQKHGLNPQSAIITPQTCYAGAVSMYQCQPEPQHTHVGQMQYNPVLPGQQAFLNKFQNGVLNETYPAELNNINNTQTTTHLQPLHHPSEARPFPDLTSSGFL
Procedure: ATG_CIS is a cell-based, multiplexed-readout assay that uses HepG2, a human liver cell line, with measurements taken at 24 hours after chemical dosing in a 24-well plate.ATG_Ahr_CIS is one of 52 assay component(s) measured or calculated from the ATG_CIS assay. It is designed to make measurements of mRNA induction, a form of inducible reporter, as detected with fluorescence intensity signals by Reverse transcription polymerase chain reaction (RT-PCR) and Capillary electrophoresis technology.Data from the assay component ATG_Ahr_CIS was analyzed into 1 assay endpoint. This assay endpoint, ATG_Ahr_CIS, was analyzed with bidirectional fitting relative to DMSO as the negative control and baseline of activity. Using a type of inducible reporter, measures of mRNA for gain or loss-of-signal activity can be used to understand the reporter gene at the transcription factor-level as they relate to the gene AHR. Furthermore, this assay endpoint can be referred to as a primary readout, because this assay has produced multiple assay endpoints where this one serves a reporter gene function. To generalize the intended target to other relatable targets, this assay endpoint is annotated to the dna binding intended target family, where the subfamily is basic helix-loop-helix protein.
Human liver HepG2 cells are transiently transfected with multiple reporter transcription units (MRTUs) in 6-well plates using FuGene 6 reagent (Roche; 3 ml FuGene/1 mg DNA). The MRTU constructs are regulated by a cis-regulating element (promoter). […] A major difference between the CIS and TRANS system is that in CIS activities of endogenous TFs are measured, whereas the TRANS assay evaluates changes in activities of exogenous, chimeric NR-Gal4 proteins. […] At the end of 24 hour incubation, total RNA was isolated using TriZol reagent (Invitrogen). The isolated RNA is then reverse-transcribed using oligo(dT) primer and Mo-MLV reverse transcriptase (Invitrogen) with DNAse I (Ambion) treatment for 30 min. The one-tenth of the produced cDNA was amplified by PCR using Taq DNA polymerase (Invitrogen) and two reporter sequence-specific primers. The PCR products were fluorescently labeled by primer extension with 6-arboxyfluorescein (6-FAM) 5'-labeled reporter sequence-specific primer (2 min at 95 C, 20 s at 68 C and 10 min at 72 C) and these products were digested with 5U of HpaI (New England Biolabs) for 2h at 37 C. […] The raw capillary electrophoresis data was processed using Attagraph software (Attagene).

| Structure (SMILES) | outcome | AC50 |
| --- | --- | --- |
| CCC(=O)OCCc1ccccc1 | inactive | – |
| FC(F)(F)C(F)(F)C(F)(F)N(C(F)(F)C(F)(F)C(F)(F)F)C(F)(F)C(F)(F)C(F)(F)F | inactive | – |
| CCCCCC=O | inactive | – |
| CC(C)OC(=O)c1ccccc1C(=O)OC(C)C | inactive | – |
| Nc1ccc([N+](=O)[O-])cc1O | – | 25.5 µM (active) |
| O=S(=O)(O)C(F)(F)C(F)(F)C(F)(F)C(F)(F)C(F)(F)C(F)(F)C(F)(F)F | inactive | – |
| C=CC(=O)OCC(F)(F)C(F)(F)C(F)(F)C(F)(F)C(F)(F)C(F)(F)C(F)(F)F | inactive | – |
| FC(F)(F)C(F)(F)C(F)(F)C(F)(F)C(F)(F)C(F)(F)C(F)(F)I | inactive | – |
| O=C(O)C(F)(OC(F)(F)C(F)(OC(F)(F)C(F)(OC(F)(F)C(F)(F)C(F)(F)F)C(F)(F)F)C(F)(F)F)C(F)(F)F (stereo not given) | inactive | – |
| Cc1cc(C)cc(O)c1 | inactive | – |
| FC(F)(F)C(F)(F)CNCC(F)(F)C(F)(F)F | inactive | – |
| FC(F)(F)C(F)(F)C(F)(F)C(F)(F)C(F)(F)C(F)(F)CC1CO1 (stereo not given) | inactive | – |
| CC/C=C\CCOC(=O)c1ccccc1 | inactive | – |
| O=P(O)(O)OCCC(F)(F)C(F)(F)C(F)(F)C(F)(F)C(F)(F)C(F)(F)F | inactive | – |
| C=CC/C=C/C/C=C/C/C=C/C | inactive | – |
| C=CC(=O)OCC(F)(F)C(F)(F)C(F)(F)C(F)(F)COC(=O)C=C | inactive | – |
| CCCCNc1ccccc1 | inactive | – |
| COC(=O)CCC(F)(F)C(F)(F)C(F)(F)C(F)(F)F | inactive | – |
| OC[C@@H](O)[C@@H](O)[C@H](O)[C@@H](O)CO | inactive | – |

| Structure (SMILES) | outcome | AC50 |
| --- | --- | --- |
| CCCCCCS | inactive | – |
| CCCCOc1ccc(N)cc1 | inactive | – |
| FC(F)(F)C(F)(F)C(F)(F)C(F)(F)CCI | inactive | 43.5 µM (active) |
| CN(C)Cc1ccccc1O | inactive | – |
| O=C(O)C(F)(F)C(F)(F)C(F)F | inactive | – |
| O=S(=O)(OCCOC(F)(F)F)C(F)(F)F | inactive | 101 µM (active) |
| O=C(Cl)C(F)(F)C(F)(F)C(F)(F)C(F)(F)C(F)(F)C(F)(F)C(F)(F)C(F)(F)F | inactive | – |
| O=C(C=Cc1ccccc1)OCC=Cc1ccccc1 | inactive | – |
| O=C(CC(=O)C(F)(F)C(F)(F)F)C(F)(F)F | inactive | – |
| O=S(=O)(O)c1ccc2ccccc2c1 | – | 42.7 µM (active) and 40.3 µM (active) |
| OCC(F)(F)C(F)(F)C(F)(F)C(F)(F)C(F)(F)C(F)F | inactive | – |
| O=C(O)C(F)(F)C(F)(F)C(F)(F)C(F)(F)C(F)(F)C(F)(F)C(F)(F)C(F)(F)C(F)(F)C(F)(F)C(F)(F)C(F)(F)F | inactive | – |
| FC(F)(F)C(F)(F)C(F)(F)C(F)(F)C(F)(F)C(F)(F)C(F)(F)Br | inactive | – |
| CC(=O)Nc1ccc(N=Nc2cc(C)ccc2O)cc1 | – | 17.7 µM (active) |
| CC(C)c1ccccc1N | inactive | – |
| CC(CCl)OP(=O)(OC(C)CCl)OC(C)CCl (stereo not given) | inactive | – |
| FC(F)(I)C(F)(F)C(F)(F)C(F)(F)I | inactive | – |
| C(=C(c1ccccc1)c1ccccc1)c1ccccc1 | inactive | – |
| CC(C)(C)c1ccc(OC2CCCCC2O)cc1 (stereo not given) | inactive | – |
